According to PubChem BioAssay AID1159580 (chemical genetic matrix, 2015):
Hit rate of the full screen: of about 5,500 compounds, about 2,000 (36%) were called active. Not shown: some 18% with an inconclusive outcome. The list shows a part of the results. A number with no mark means an inactive call. Rule as the data show it: active = normalized growth mostly below about 0.91 (no sharp cut-off); inconclusive = no clear call, values can overlap the other calls; inactive = mostly above about 0.92.

Assay: chemical genetic growth profiling, strain panel (AID 1159580);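 also: tested at 20 µM; growth read once vehicle control cultures reached saturation at 30 °C; 1 = growth at the plate median or of vehicle wells; lower values mean less growth of the strain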
Details: S. cerevisiae deletion strains, growth OD
[1] = locus YAL013W, strain DEP1, active compounds read low
[2] = locus YBR229C, strain ROT2, active compounds read low
[3] = locus YCL061C, strain MRC1, active compounds read low
[4] = locus YDL101C, strain DUN1, active compounds read low
[5] = locus YDR150W, strain NUM1, active compounds read low
[6] = locus YEL061C, strain CIN8, active compounds read low
[7] = locus YGR078C, strain PAC10, active compounds read low
[8] = locus YHR030C, strain SLT2, active compounds read low
[9] = locus YHR087W, strain rtc3, active compounds read low
[10] = locus YJR043C, strain POL32, active compounds read low
[11] = locus YJR075W, strain HOC1, active compounds read low
[12] = locus YLR039C, strain RIC1, active compounds read low
[13] = locus YLR058C, strain SHM2 (second series), active compounds read low
[14] = locus YLR085C, strain ARP6, active compounds read low
[15] = locus YLR262C, strain YPT6, active compounds read low
[16] = locus YML094W, strain GIM5, active compounds read low
[17] = locus YMR219W, strain ESC1, active compounds read low
[18] = locus YMR263W, strain SAP30, active compounds read low
[19] = locus YNL153C, strain GIM3, active compounds read low
[20] = locus YNL298W, strain CLA4 (second series), active compounds read low
[21] = locus YNL322C, strain KRE1, active compounds read low
[22] = locus YNR030W, strain Alg12, active compounds read low
[23] = locus YOL006C, strain TOP1, active compounds read low
[24] = locus YPL055C, strain LGE1, active compounds read low
[25] = locus YPL241C, strain CIN2, active compounds read low
[26] = locus YPR135W, strain CTF4, active compounds read low

SMILES: CN(C)C=Nc1nnc(Sc2ncccc2[N+](=O)[O-])s1
- normalized growth [1]: 0.999
- normalized growth [2]: 1
- normalized growth [3]: 1.01
- normalized growth [4]: 1.01
- normalized growth (locus YDL134C, strain PPH21, active compounds read low): 1.01
- normalized growth [5]: 0.987
- normalized growth [6]: 0.995
- normalized growth [7]: 1
- normalized growth (locus YGR229C, strain SMI1, active compounds read low): 0.992
- normalized growth [8]: 1
- normalized growth [9]: 1.01
- normalized growth [10]: 0.985
- normalized growth [11]: 0.997
- normalized growth [12]: 1.03
- normalized growth [13]: 1
- normalized growth [14]: 1.06
- normalized growth [15]: 1.03
- normalized growth [16]: 1.01
- normalized growth [17]: 1.01
- normalized growth [18]: 0.995
- normalized growth (locus YMR307W, strain GAS1, active compounds read low): 0.983
- normalized growth [19]: 0.977
- normalized growth [20]: 1.06
- normalized growth [21]: 1.02
- normalized growth [22]: 1.04
- normalized growth [23]: 1.01
- normalized growth [24]: 0.988
- normalized growth [25]: 1.02
- normalized growth [26]: 1.06

SMILES: O=[N+]([O-])c1cc(Br)cnc1Sc1nnc(SCC2CC2)s1
- normalized growth (locus YAR019C, strain CDC15, active compounds read low): 0.928
- normalized growth (locus YBL105C, strain PKC1, active compounds read low): 0.96
- normalized growth (locus YBR135W, strain CKS1, active compounds read low): 0.932
- normalized growth (locus YBR136W, strain MEC1, active compounds read low): 0.959
- normalized growth (locus YBR160W, strain CDC28, active compounds read low): 0.953
- normalized growth (locus YDL017W, strain CDC7, active compounds read low): 0.961
- normalized growth (locus YDL028C, strain MPS1, active compounds read low): 0.935
- normalized growth [4]: 0.965
- normalized growth (locus YDL108W, strain KIN28, active compounds read low): 0.952
- normalized growth (locus YDL132W, strain cdc53, active compounds read low): 0.936
- normalized growth (locus YDL214C, strain PRR2, active compounds read low): 0.458 (active)
- normalized growth (locus YDR052C, strain DBF4, active compounds read low): 0.964
- normalized growth (locus YDR054C, strain cdc34, active compounds read low): 0.947
- normalized growth (locus YDR226W, strain ADK1, active compounds read low): 0.927
- normalized growth (locus YDR477W, strain SNF1, active compounds read low): 0.767
- normalized growth (locus YER123W, strain YCK3, active compounds read low): 0.529 (active)
- normalized growth (locus YER133W, strain GLC7, active compounds read low): 0.762
- normalized growth (locus YFL009W, strain cdc4, active compounds read low): 0.93
- normalized growth (locus YFL029C, strain CAK1, active compounds read low): 0.943
- normalized growth (locus YFR003C, strain YPI1, active compounds read low): 0.962
- normalized growth (locus YFR019W, strain FAB1, active compounds read low): 0.721 (active)
- normalized growth (locus YFR028C, strain CDC14, active compounds read low): 0.943
- normalized growth (locus YGR040W, strain KSS1, active compounds read low): 0.771
- normalized growth (locus YGR052W, strain FMP48, active compounds read low): 0.7
- normalized growth (locus YGR092W, strain DBF2, active compounds read low): 0.484 (active)
- normalized growth [8]: 0.197 (active)
- normalized growth (locus YHR079C, strain IRE1, active compounds read low): 0.418 (active)
- normalized growth (locus YHR082C, strain KSP1, active compounds read low): 0.707
- normalized growth (locus YHR205W, strain SCH9, active compounds read low): 0.609
- normalized growth (locus YIL147C, strain SLN1, active compounds read low): 0.952
- normalized growth (locus YJL095W, strain BCK1, active compounds read low): 0.35 (active)
- normalized growth (locus YJL128C, strain PBS2, active compounds read low): 0.948
- normalized growth (locus YJL157C, strain FAR1, active compounds read low): 0.533 (active)
- normalized growth (locus YJR016C, strain ILV3, active compounds read low): 0.944
- normalized growth (locus YJR066W, strain TOR1 (second series), active compounds read low): 0.531 (active)
- normalized growth (locus YJR066W, strain TOR1, active compounds read low): 0.621
- normalized growth (locus YKL048C, strain ELM1, active compounds read low): 0.778 (active)
- normalized growth (locus YKL067W, strain YNK1, active compounds read low): 0.39 (active)
- normalized growth (locus YKL101W, strain HSL1, active compounds read low): 0.542 (active)
- normalized growth (locus YKL193C, strain SDS22, active compounds read low): 0.935
- normalized growth (locus YKL203C, strain TOR2, active compounds read low): 0.872
- normalized growth (locus YLR113W, strain HOG1, active compounds read low): 0.554 (active)
- normalized growth (locus YLR133W, strain CKI1, active compounds read low): 0.574 (active)
- normalized growth (locus YLR403W, strain SFP1, active compounds read low): 0.754
- normalized growth (locus YML070W, strain DAK1, active compounds read low): 0.465 (active)
- normalized growth (locus YMR001C, strain CDC5, active compounds read low): 0.928
- normalized growth (locus YMR205C, strain PFK2 (second series), active compounds read low): 0.387 (active)
- normalized growth (locus YMR277W, strain FCP1, active compounds read low): 0.924
- normalized growth (locus YNL006W, strain LST8, active compounds read low): 0.961
- normalized growth (locus YNL020C, strain ARK1, active compounds read low): 0.418 (active)
- normalized growth (locus YNL161W, strain CBK1, active compounds read low): 0.939
- normalized growth (locus YNL183C, strain NPR1, active compounds read low): 0.351 (active)
- normalized growth (locus YNL207W, strain RIO2, active compounds read low): 0.929
- normalized growth (locus YNL222W, strain SSU72, active compounds read low): 0.944
- normalized growth (locus YNL307C, strain MCK1 (second series), active compounds read low): 0.556 (active)
- normalized growth (locus YOL078W, strain AVO1, active compounds read low): 0.927
- normalized growth (locus YOL136C, strain PFK27, active compounds read low): 0.633 (active)
- normalized growth (locus YOR061W, strain CKA2, active compounds read low): 0.174 (active)
- normalized growth (locus YOR119C, strain RIO1, active compounds read low): 0.818
- normalized growth (locus YOR231W, strain MKK1, active compounds read low): 0.333 (active)
- normalized growth (locus YOR329C, strain SCD5, active compounds read low): 0.962
- normalized growth (locus YPL031C, strain PHO85, active compounds read low): 0.55 (active)
- normalized growth (locus YPL153C, strain RAD53, active compounds read low): 0.629 (active)
- normalized growth (locus YPL204W, strain HRR25, active compounds read low): 0.751
- normalized growth (locus YPL209C, strain IPL1, active compounds read low): 0.958
- normalized growth (locus YPL256C, strain CLN2, active compounds read low): 0.515 (active)
- normalized growth (locus YPR025C, strain CCL1, active compounds read low): 0.95
- normalized growth (locus YPR106W, strain ISR1, active compounds read low): 0.978
- normalized growth (locus YPR111W, strain DBF20, active compounds read low): 0.96
- normalized growth (strain NNK1, active compounds read low): 0.969
- normalized growth (strain TSCII, active compounds read low): 0.929

SMILES: CC(C)(C)NS(=O)(=O)NC(C)(C)C
- normalized growth [1]: 0.995
- normalized growth [2]: 1
- normalized growth [3]: 1.03
- normalized growth [4]: 0.977
- normalized growth [5]: 0.88
- normalized growth [6]: 1.01
- normalized growth [7]: 0.999
- normalized growth [8]: 0.952
- normalized growth [9]: 0.964
- normalized growth (locus YJL187C, strain SWE1, active compounds read low): 0.999
- normalized growth [10]: 0.998
- normalized growth [11]: 1.02
- normalized growth (locus YKL190W, strain CNB1, active compounds read low): 1
- normalized growth [12]: 1.02
- normalized growth [13]: 1
- normalized growth [14]: 0.999
- normalized growth [15]: 1.02
- normalized growth [16]: 0.976
- normalized growth [17]: 0.995
- normalized growth [18]: 1.04
- normalized growth (locus YNL128W, strain TEP1, active compounds read low): 0.997
- normalized growth [19]: 1.01
- normalized growth [20]: 0.973
- normalized growth [21]: 1
- normalized growth [22]: 1.01
- normalized growth [23]: 1.01
- normalized growth [24]: 0.921
- normalized growth [25]: 1.16 [resistant] (active)
- normalized growth [26]: 1.02
